# Assay results published in PubChem BioAssay (NCATS).
# Inconclusive results are not listed. Activity calls are given as the source filed them. The call rests on the fitted dose curve; in most records, active means well fitted inhibition curve with a large enough effect; inconclusive means small, poorly fitted or top-dose-only effect; inactive means flat fitted curve, though single readings scatter.
# Biological target: Glutathione peroxidase 1 (Homo sapiens) (UniProt P07203)
# Assay: Primary qHTS Assay for Inhibitors of Recombinant Selenoprotein Glutathione Peroxidase 1 (GPX1) (AID 1845191)
# Conditions: recombinant GPX1, GR-coupled NADPH fluorescence, 15 min; series mostly up to 48.8 µM; activity, negative = inhibition: at the top concentration
# Summary of the method: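 GR-coupled assay: compounds preincubated 30 min at room temperature with GPX1, then reaction started with CHP; final 10 nM GPX1, 1 mM GSH, 0.5 mM CHP, 0.5 mM NADPH, 100 nM GR, 0.01% BSA, pH 7.5 Tris buffer. NADPH fluorescence (340/450 nm) read at 0 and 15 min.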
# Further: nearly all actives have a fitted effect of over 65% in size.
# On the % scale 0 is the no-effect control and ±100 the full control effect.
# Glutathione peroxidase 1 (Homo sapiens), sequence (P07203 whole entry, looked up): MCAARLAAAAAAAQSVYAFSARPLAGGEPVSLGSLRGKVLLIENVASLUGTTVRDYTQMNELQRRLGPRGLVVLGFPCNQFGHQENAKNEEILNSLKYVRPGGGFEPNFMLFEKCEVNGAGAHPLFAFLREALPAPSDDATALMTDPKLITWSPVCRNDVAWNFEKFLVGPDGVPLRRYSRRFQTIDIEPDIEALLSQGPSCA
SMILES,"activity, negative = inhibition",outcome,Potency
O=C(OCC(COC(=O)c1cccnc1)(COC(=O)c1cccnc1)COC(=O)c1cccnc1)c1cccnc1,2.18% (inactive),–,–
CCOC(=O)c1ccc(NC(=O)CN2CCCCC2)cc1,-11.4% (inactive),–,–
Oc1ccccc1,-13.6% (inactive),–,–
Cc1ccc(C(=O)C(=O)O)cc1C,-9.4% (inactive),–,–
O=C1[C@@H]2[C@H]3CC[C@H](C3)[C@@H]2C(=O)N1CCCCN1CCN(c2ncccn2)CC1,-4.3% (inactive),–,–
CC(=O)OCC(=O)[C@@]1(O)CCC2C3CCC4=CC(=O)CC[C@]4(C)C3[C@@H](O)C[C@@]21C (stereo partly specified),0.576% (inactive),–,–
C/C(=N/NC(=O)c1ccncc1)C(=O)O,-0.438% (inactive),–,–
Cc1ccc2c(Cl)cc(Cl)c(O)c2n1,1.23% (inactive),–,–
Cc1ncc(CO)c(CO)c1O,0.627% (inactive),–,–
CCO[C@H](Cc1ccc(OCCc2ccc(OS(C)(=O)=O)cc2)cc1)C(=O)O,–,inactive,–
CCCCC(CC)CNC(=O)CC(C)OC(=O)CCC(=O)O (stereo unspecified),-1.93% (inactive),–,–
C/C(=N\O)[C@@H](C)NCC(C)(C)CN[C@H](C)/C(C)=N/O,–,inactive,–
CCCC(=O)O[C@]1(C(=O)CC)CC[C@H]2[C@@H]3CCC4=CC(=O)CC[C@]4(C)[C@H]3[C@@H](O)C[C@@]21C,-13.4% (inactive),–,–
CN1C(CSCC(F)(F)F)Nc2cc(Cl)c(S(N)(=O)=O)cc2S1(=O)=O (stereo unspecified),-2.63% (inactive),–,–
CN1CC(=O)N2[C@H](c3ccc4c(c3)OCO4)c3[nH]c4ccccc4c3C[C@@H]2C1=O,–,–,inactive
C#CC(C)(CC)OC(=O)c1ccccc1C(=O)O (stereo unspecified),-7.62% (inactive),–,–
Cc1ccc(C(C)OC(=O)C2(C)CCC(C(=O)O)C2(C)C)cc1 (stereo unspecified),–,inactive,–

SMILES,"activity, negative = inhibition",outcome,Potency
C/C(=C1\CCOC(=O)S1)N(C=O)Cc1cnc(C)nc1N,–,inactive,–
Cc1ccc(O)cc1,-10.9% (inactive),–,–
CC(C)(C)NCC(O)COc1ccccc1OCC1CCCO1 (stereo unspecified),-17.4% (inactive),–,–
CCOC(=O)c1ccc(OCCN2C[C@H](O)[C@@H](O)[C@H](O)[C@H]2CO)cc1,-1.56% (inactive),–,–
CC(C(O)c1ccccc1)N(C)CCOC(c1ccccc1)c1ccccc1 (stereo unspecified),-5.51% (inactive),–,–
CC(=O)N(c1onc(C)c1C)S(=O)(=O)c1ccc(N)cc1,-14.7% (inactive),–,–
CCCCCCCCCCCCCCCCCCNC(=O)OC1CCN(C(=O)OC[C@H](COC(=O)N(Cc2cccc[n+]2CC)C(=O)c2ccccc2OC)OC)CC1,–,inactive,–
COC(=O)C1=C(C)NC(C)=C(C(=O)OCCc2ccc(N3CCN(C(c4ccccc4)c4ccccc4)CC3)cc2)C1c1cccc([N+](=O)[O-])c1 (stereo unspecified),-11.3% (inactive),–,–
C[C@H]1C[C@@H]2[C@H]([C@@H](O)C[C@@]3(C)[C@H]2CC[C@]3(O)C(=O)CO)[C@@]2(C)C=CC(=O)C=C12,–,–,inactive
CC(=O)Nc1ccn(C2COC(COC(=O)c3ccccc3)O2)c(=O)n1 (stereo unspecified),4.72% (inactive),–,–
CC(=O)N(CC(O)CO)c1c(I)c(C(=O)NCCO)c(I)c(C(=O)NCC(O)CO)c1I (stereo unspecified),–,inactive,–
CCOC(=O)c1cc(=O)c2c(OCC(COc3cccc4oc(C(=O)OCC)cc(=O)c34)OC(=O)[C@@H](N)CCCCN)cccc2o1,-25.6% (inactive),–,–
O=C(O)[C@@H](O)[C@H](O)[C@H](O)[C@@H](O)C(=O)O,1.63% (inactive),–,–
COc1ccc(-n2nc(CCC(=O)N(C)O)cc2-c2ccc(Cl)cc2)cc1,–,inactive,–
O=C1NCCN1CCN1CCC(c2cn(-c3ccc(F)cc3)c3ccc(Cl)cc23)CC1,-25.9% (inactive),–,–
Cc1oc(=O)oc1COC(=O)[C@@H]1N2C(=O)[C@@H](NC(=O)[C@H](N)c3ccccc3)[C@H]2SC1(C)C,0.0932% (inactive),–,–
C=CCOc1cc(Cl)ccc1C(=O)NCCN(CC)CC,-15.8% (inactive),–,–

# Biological target: Phospholipid hydroperoxide glutathione peroxidase GPX4 (Homo sapiens) (UniProt P36969)
# Assay: Primary qHTS Assay for Inhibitors of Recombinant Selenoprotein Glutathione Peroxidase 4 (GPX4) (AID 1845192); further: potency means the concentration at half of the fitted maximal effect
# Conditions: recombinant GPX4, GR-coupled NADPH fluorescence, 15 min; series mostly up to 50 µM; activity change, negative = inhibition: at the top concentration
# Summary of the method: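 GR-coupled assay: recombinant GPX4 preincubated 30 min with compound at room temperature; final 200 nM GPX4, 1 mM GSH, 0.5 mM cumene hydroperoxide, 0.5 mM NADPH, 100 nM GR, 0.01% BSA, pH 7.5 Tris. NADPH fluorescence (340/450 nm) read at 0 and 15 min.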
# Phospholipid hydroperoxide glutathione peroxidase GPX4 (Homo sapiens), sequence (P36969 whole entry, looked up): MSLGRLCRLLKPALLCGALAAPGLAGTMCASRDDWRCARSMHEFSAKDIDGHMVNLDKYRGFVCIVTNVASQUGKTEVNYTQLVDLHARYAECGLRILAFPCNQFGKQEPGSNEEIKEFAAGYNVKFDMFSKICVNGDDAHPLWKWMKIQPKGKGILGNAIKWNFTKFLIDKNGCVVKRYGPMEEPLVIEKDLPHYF
SMILES,"activity change, negative = inhibition",outcome,Potency
O=C(OCC(COC(=O)c1cccnc1)(COC(=O)c1cccnc1)COC(=O)c1cccnc1)c1cccnc1,2.88% (inactive),–,–
CCOC(=O)c1ccc(NC(=O)CN2CCCCC2)cc1,-8.45% (inactive),–,–
Oc1ccccc1,-8.21% (inactive),–,–
Cc1ccc(C(=O)C(=O)O)cc1C,-7.73% (inactive),–,–
O=C1[C@@H]2[C@H]3CC[C@H](C3)[C@@H]2C(=O)N1CCCCN1CCN(c2ncccn2)CC1,2.77% (inactive),–,–
CC(=O)OCC(=O)[C@@]1(O)CCC2C3CCC4=CC(=O)CC[C@]4(C)C3[C@@H](O)C[C@@]21C (stereo partly specified),4.5% (inactive),–,–
C/C(=N/NC(=O)c1ccncc1)C(=O)O,-3.26% (inactive),–,–
Cc1ccc2c(Cl)cc(Cl)c(O)c2n1,–,inactive,–
Cc1ncc(CO)c(CO)c1O,1.05% (inactive),–,–
CCO[C@H](Cc1ccc(OCCc2ccc(OS(C)(=O)=O)cc2)cc1)C(=O)O,–,inactive,–
CC[C@@]1(O)C(=O)OCc2c1cc1n(c2=O)Cc2c-1nc1ccccc1c2/C=N/OC(C)(C)C,–,–,12.6 µM (active)
CCCCC(CC)CNC(=O)CC(C)OC(=O)CCC(=O)O (stereo unspecified),-9.92% (inactive),–,–
C/C(=N\O)[C@@H](C)NCC(C)(C)CN[C@H](C)/C(C)=N/O,–,inactive,–
Nc1ncnc2nc[nH]c12,–,inactive,–
O=C(O)[C@H](O)[C@@H](O)[C@H](O[C@@H]1O[C@H](CO)[C@H](O)[C@H](O)[C@H]1O)[C@H](O)CO,-6.67% (inactive),–,–
CCCC(=O)O[C@]1(C(=O)CC)CC[C@H]2[C@@H]3CCC4=CC(=O)CC[C@]4(C)[C@H]3[C@@H](O)C[C@@]21C,-13.7% (inactive),–,–
CN1C(CSCC(F)(F)F)Nc2cc(Cl)c(S(N)(=O)=O)cc2S1(=O)=O (stereo unspecified),-13.3% (inactive),–,–
CN1CC(=O)N2[C@H](c3ccc4c(c3)OCO4)c3[nH]c4ccccc4c3C[C@@H]2C1=O,–,–,inactive
C#CC(C)(CC)OC(=O)c1ccccc1C(=O)O (stereo unspecified),-1.46% (inactive),–,–

SMILES,"activity change, negative = inhibition",outcome,Potency
Cc1ccc(C(C)OC(=O)C2(C)CCC(C(=O)O)C2(C)C)cc1 (stereo unspecified),–,inactive,–
C/C(=C1\CCOC(=O)S1)N(C=O)Cc1cnc(C)nc1N,–,inactive,–
Cc1ccc(O)cc1,-1.13% (inactive),–,–
CC(C)(C)NCC(O)COc1ccccc1OCC1CCCO1 (stereo unspecified),-15.1% (inactive),–,–
CCOC(=O)c1ccc(OCCN2C[C@H](O)[C@@H](O)[C@H](O)[C@H]2CO)cc1,–,inactive,–
CC(C(O)c1ccccc1)N(C)CCOC(c1ccccc1)c1ccccc1 (stereo unspecified),–,inactive,–
CC(=O)N(c1onc(C)c1C)S(=O)(=O)c1ccc(N)cc1,-4.35% (inactive),–,–
CCCCCCCCCCCCCCCCCCNC(=O)OC1CCN(C(=O)OC[C@H](COC(=O)N(Cc2cccc[n+]2CC)C(=O)c2ccccc2OC)OC)CC1,–,inactive,–
COC(=O)C1=C(C)NC(C)=C(C(=O)OCCc2ccc(N3CCN(C(c4ccccc4)c4ccccc4)CC3)cc2)C1c1cccc([N+](=O)[O-])c1 (stereo unspecified),–,inactive,–
C[C@H]1C[C@@H]2[C@H]([C@@H](O)C[C@@]3(C)[C@H]2CC[C@]3(O)C(=O)CO)[C@@]2(C)C=CC(=O)C=C12,–,–,inactive
CC(=O)Nc1ccn(C2COC(COC(=O)c3ccccc3)O2)c(=O)n1 (stereo unspecified),-5.79% (inactive),–,–
CC(=O)N(CC(O)CO)c1c(I)c(C(=O)NCCO)c(I)c(C(=O)NCC(O)CO)c1I (stereo unspecified),–,inactive,–
CCOC(=O)c1cc(=O)c2c(OCC(COc3cccc4oc(C(=O)OCC)cc(=O)c34)OC(=O)[C@@H](N)CCCCN)cccc2o1,-23.7% (inactive),–,–
O=C(O)[C@@H](O)[C@H](O)[C@H](O)[C@@H](O)C(=O)O,–,inactive,–
COc1ccc(-n2nc(CCC(=O)N(C)O)cc2-c2ccc(Cl)cc2)cc1,–,inactive,–
O=C1NCCN1CCN1CCC(c2cn(-c3ccc(F)cc3)c3ccc(Cl)cc23)CC1,-18.5% (inactive),–,–
Cc1oc(=O)oc1COC(=O)[C@@H]1N2C(=O)[C@@H](NC(=O)[C@H](N)c3ccccc3)[C@H]2SC1(C)C,–,inactive,–
C=CCOc1cc(Cl)ccc1C(=O)NCCN(CC)CC,2.77% (inactive),–,–
